Only some compounds are listed: those with a hit (about 2.4% of all), similar ones and a draw of the others.
POLB inh: inhibitors of human DNA polymerase beta | P06746 | Pol beta primer extension/strand displacement, fluorescence kinetic | 340,000 compounds, 1.3% hits | Potency, µM (series often up to 114 µM), without a hit: at the top dose activity change, negative = inhibition, hits mostly inhibitors | AID 485314; also: % is scaled to controls: 0 for no effect and ±100 for the full control effect
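Curves were derived by four-parameter Hill fits of normalized qHTS data. The kinetic fluorescent primer-extension read was taken at 0 and 10 min after 50 nM substrate, following a 15 min room-temperature preincubation of 10 nM enzyme with compounds.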
Pol kappa inh: blocks human DNA polymerase kappa activity; Q9UBT6; purified Pol kappa, fluorescent DNA synthesis assay, 10 min; Potency, µM (top dose mostly 107 µM), without a hit: top-dose activity, negative = inhibition, hits mostly inhibitors; 400,000 compounds, 0.53% hits; AID 588579; also: % is scaled to controls: 0 for no effect and ±100 for the full control effect
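Activity was followed as the change in fluorescence between reads at 0 and 10 min after starting the reaction with 50 nM substrate. Beforehand, 10 nM polymerase had been preincubated with compound for 15 min at room temperature.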
WRN inhibitor: WRN helicase (human) inhibition; Q14191; WRN helicase unwinding, fluorescent forked duplex, kinetic; Potency, µM (series often up to 114 µM), for inactives: at the top dose activity change, negative = inhibition, most hits filed as inhibitors; 360,000 compounds, 0.46% hits; AID 651768; also: % is scaled to controls: 0 for no effect and ±100 for the full control effect; nearly all actives have a fitted effect of over 55% in size
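Primary qHTS, 1536-well format. 20 nM WRN + compound, 15 min RT; start with 100 nM forked fluorophore/quencher duplex, 2 mM ATP (final); kinetic read ex 525/em 598 nm.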
POLH inh: blocks human DNA polymerase eta activity. Q9Y253. recombinant Pol eta, fluorescent DNA replication assay. Potency, µM (top dose mostly 114 µM), without a hit: at the top dose activity change, negative = inhibition, usual class: inhibitors. 390,000 compounds, 1.2% hits. AID 588591; also: % is scaled to controls: 0 for no effect and ±100 for the full control effect
Target sequence (Q9Y253 whole entry, looked up): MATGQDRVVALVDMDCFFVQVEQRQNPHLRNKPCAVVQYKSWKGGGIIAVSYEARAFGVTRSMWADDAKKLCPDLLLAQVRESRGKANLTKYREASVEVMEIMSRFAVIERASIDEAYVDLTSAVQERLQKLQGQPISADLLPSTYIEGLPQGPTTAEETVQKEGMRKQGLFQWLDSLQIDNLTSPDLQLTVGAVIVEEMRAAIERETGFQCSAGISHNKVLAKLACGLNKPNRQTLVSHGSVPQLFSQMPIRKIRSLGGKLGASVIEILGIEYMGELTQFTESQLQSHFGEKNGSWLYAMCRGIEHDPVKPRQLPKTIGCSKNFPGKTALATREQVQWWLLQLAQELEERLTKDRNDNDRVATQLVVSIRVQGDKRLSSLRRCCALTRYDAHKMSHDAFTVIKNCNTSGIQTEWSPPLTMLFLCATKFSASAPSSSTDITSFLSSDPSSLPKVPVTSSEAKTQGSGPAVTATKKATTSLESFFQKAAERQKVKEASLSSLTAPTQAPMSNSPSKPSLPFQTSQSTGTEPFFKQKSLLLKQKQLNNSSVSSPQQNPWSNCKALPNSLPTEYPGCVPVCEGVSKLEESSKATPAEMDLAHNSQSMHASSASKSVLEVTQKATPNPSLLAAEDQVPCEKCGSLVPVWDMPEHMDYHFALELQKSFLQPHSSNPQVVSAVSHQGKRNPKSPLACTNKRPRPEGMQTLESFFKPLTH
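Fluorescent replication assay: 50 nM final substrate added after a 15 min room-temperature compound preincubation with 10 nM enzyme. Signal taken at 0 min and again at 10 min.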
Pol iota inh: inhibitors of human DNA polymerase iota. Q9UNA4. Pol iota fluorescent replication assay, 10 min. Potency, µM (titrated, usually from 115 µM), without a hit: top-dose activity, negative = inhibition, usual class: inhibitors. 390,000 compounds, 1% hits
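Pol iota at 10 nM preincubated 15 min with compounds at room temperature; reaction started with fluorescent substrate, 50 nM final. Fluorescence read kinetically at 0 and 10 min; buffer-only wells as negative control.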
FEN1 inh: blocks human flap endonuclease 1. Recombinant FEN1 flap cleavage, fluorescence, 15 min. Potency, µM (series often up to 114 µM), inactives show top-dose activity change, negative = inhibition, actives largely listed as inhibitors. 390,000 compounds, 0.35% hits; also: % is scaled to controls: 0 for no effect and ±100 for the full control effect; nearly all actives have a fitted effect of over 65% in size
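Compounds are tested as a concentration series against 10 nM FEN1; after a 15 min room-temperature preincubation, 50 nM substrate starts cleavage, with plate reads at 0 and 15 min. Normalized responses are fitted by a Hill equation.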
An asterisk follows results filed as active; [ ] = another dose, or the depositor's remark. Calls follow the shape of the dose curve; as a rule, active = well fitted curve in the direction sought with a large enough effect; inconclusive = small, poorly fitted or top-dose-only effect, or another doubt; inactive = no such curve, though single readings can be large; an effect the other way counts as inactive or inconclusive. Potency is read from the fitted curve at half-maximal effect.

How did COc1ccc2[nH]c(C)cc2c1 do in these assays?
Pol kappa inh: 14%; Pol iota inh: 29%; FEN1 inh: 0%

What do the screens show for `Cc1ccc2oc(-c3ccc(Cl)c(NC(=O)c4ccc(OC(C)C)cc4)c3)nc2c1`?
POLB inh: 27%; Pol kappa inh: 7%; POLH inh: 3%; Pol iota inh: 19%; FEN1 inh: -18%

How did Cc1nn(-c2ccccc2)c(C)c1/C=N/NC(=O)c1cc(O)cc(O)c1 do in these assays?
POLB inh: 10%; Pol kappa inh: 5%; WRN inhibitor: 1%; POLH inh: -16%; Pol iota inh: 60%; FEN1 inh: -18%

How did N#C/C(=N/Nc1ccc(OC(F)(F)F)cc1)C(N)=S do in these assays?
POLB inh: 38%; Pol kappa inh: -17%; WRN inhibitor: -7%; POLH inh: -22%; Pol iota inh: 15%; FEN1 inh: 17%

Results for CCOc1ccc(NC(=O)CSc2nc3c(c(=O)[nH]2)CCCC3)cc1 ?
POLB inh: 1%; Pol kappa inh: -3%; POLH inh: -6%; Pol iota inh: 24%; FEN1 inh: 11%

Results for COc1ccccc1C(C)NCC(=O)NC(=O)NCc1ccco1 (centres undefined) ?
Pol kappa inh: -31%; WRN inhibitor: -5%; POLH inh: inconclusive; Pol iota inh: 50µM*; FEN1 inh: 4%

Results for Cc1cccc2c(=O)[nH]c3c(-c4nc(-c5ccc(Cl)cc5)cs4)c(O)cn3c12 ?
Pol kappa inh: -15%; Pol iota inh: inconclusive; FEN1 inh: -6%

What do the screens show for `Cc1onc(-c2c(F)cccc2Cl)c1C(=O)NC1C(=O)N2C1SC(C)(C)C2C(=O)O` (centres undefined)?
Pol kappa inh: -1%[60.1 µM]

How did Nc1ccc2c(c1)C(=O)c1ccccc1-2 do in these assays?
Pol kappa inh: -8%; WRN inhibitor: -9%; POLH inh: 8%; Pol iota inh: 3%; FEN1 inh: -17%

Results for CCN1C(=NCc2cccc(Cl)c2)N[C@@H](c2cccc(C(F)(F)F)c2)C(C(=O)OC)=C1C ?
Pol kappa inh: -15%; Pol iota inh: inconclusive; FEN1 inh: 2%

Results for C[C@H]1[C@@H](OC(=O)CCC(=O)O)OC2OC3(C)CC[C@H]4[C@H](C)CC[C@@H]1[C@@]24OO3 (some centres undefined) ?
Pol kappa inh: 5%[19.4 µM]

Results for CCN1CCN(C2=CC3=CC(=C(C#N)C#N)CCC3CC2)CC1 (centres undefined) ?
POLB inh: 9%; Pol kappa inh: -10%; WRN inhibitor: 25µM*; POLH inh: -11%; Pol iota inh: inconclusive; FEN1 inh: -29%

How did CCn1cc(C(=O)O)c(=O)c2cc(F)c(N3CCN(S(=O)(=O)c4ccc(NC(C)=O)cc4)CC3)cc21 do in these assays?
POLB inh: 20µM*; Pol kappa inh: -37%; WRN inhibitor: inconclusive; POLH inh: inconclusive; Pol iota inh: -19%; FEN1 inh: inconclusive

What do the screens show for `Cc1ccc2nc(/C(C#N)=C/c3ccc(O)c(O)c3)[nH]c2c1`?
POLB inh: inconclusive; Pol kappa inh: inconclusive; WRN inhibitor: 45µM*; POLH inh: inconclusive; Pol iota inh: inconclusive; FEN1 inh: inconclusive

Results for Cc1ccc(CSc2nnc(SCC(=O)N/N=C/C=C/c3ccco3)s2)cc1 ?
POLB inh: 22µM*; Pol kappa inh: inconclusive; WRN inhibitor: -11%; POLH inh: inconclusive; Pol iota inh: inconclusive; FEN1 inh: -9%

How did COc1ccc(N=C2NC(=O)/C(=C/C=C/c3ccccc3)S2)cc1 do in these assays?
POLB inh: 37%; Pol kappa inh: -5%; WRN inhibitor: -11%; POLH inh: -16%; Pol iota inh: 142%; FEN1 inh: -8%

Results for CCOC(=O)C1=C(C)N=c2s/c(=C\c3ccc(OCC(=O)O)cc3)c(=O)n2C1c1ccc(OC(C)C)cc1 (centres undefined) ?
POLB inh: -15%; Pol kappa inh: -18%; WRN inhibitor: -22%; POLH inh: inconclusive; Pol iota inh: inconclusive; FEN1 inh: -14%

Results for CCCCCN1N=C(C)CC1=O ?
POLB inh: 5%; Pol kappa inh: 1%; WRN inhibitor: 4%; POLH inh: -8%; Pol iota inh: 1.1µM*; FEN1 inh: -2%

What do the screens show for `COC(=O)c1sc(-c2ccc(C(C)(C)C)cc2)cc1NC(=O)CSCC(=O)O`?
POLB inh: -7%; Pol kappa inh: 9%; WRN inhibitor: -4%[11.6 µM]; POLH inh: 89µM*; Pol iota inh: 79µM*; FEN1 inh: -4%

Results for O=C1C=C(c2ccc(C(=O)O)c(Cl)c2)C[C@@H](c2ccc3c(c2)OCO3)C1 ?
Pol kappa inh: inconclusive; WRN inhibitor: -3%[11.6 µM]; POLH inh: 50µM*; Pol iota inh: inconclusive; FEN1 inh: 4%

What do the screens show for `NC(=O)COc1ccc2cc(-c3ccc(F)cc3)c(=O)oc2c1`?
POLB inh: 25µM*; Pol kappa inh: -7%; WRN inhibitor: 1%; POLH inh: -27%; Pol iota inh: -3%; FEN1 inh: 10%

How did Cn1c(N)c(C(=O)COC(=O)CNC(=O)c2ccccc2)c(=O)n(C)c1=O do in these assays?
Pol kappa inh: -10%; WRN inhibitor: 2%; POLH inh: -20%; Pol iota inh: 102%; FEN1 inh: 9%

What do the screens show for `COc1ccc(CCNC(=O)c2cc(S(=O)(=O)N3CCCC(C)C3)cn2C)cc1OC` (centres undefined)?
POLB inh: -1%; Pol kappa inh: -10%[60.1 µM]; POLH inh: -13%; Pol iota inh: 17%; FEN1 inh: 14%

Results for Cc1ccc(S(=O)(=O)N2CCCCC2)cc1NC(=O)CCc1nc2ccccc2c(=O)[nH]1 ?
Pol kappa inh: -8%; WRN inhibitor: -25%; POLH inh: 28µM*; Pol iota inh: inconclusive; FEN1 inh: 7%

What do the screens show for `COc1ccc(S(=O)(=O)N(CC(=O)O)c2ccccc2)cc1`?
POLB inh: 15%; Pol kappa inh: -24%; WRN inhibitor: -8%[57.1 µM]; POLH inh: -6%; Pol iota inh: 100µM*; FEN1 inh: -4%

What do the screens show for `C/C(CC(=O)Nc1ccc(Cl)c(C(F)(F)F)c1)=N\NC(=O)c1cc2ccccc2cc1O`?
POLB inh: -14%; Pol kappa inh: inconclusive; WRN inhibitor: -11%[57.1 µM]; POLH inh: -8%; Pol iota inh: 89µM*; FEN1 inh: -20%

Results for Cc1cccc(-n2nc3c(c2NC(=O)c2ccco2)CSC3)c1C ?
POLB inh: inconclusive; Pol kappa inh: 28µM*; WRN inhibitor: 45µM*; POLH inh: 13µM*; Pol iota inh: 14µM*; FEN1 inh: inconclusive
